Results on one sequence are retold here after publication PMC7862700, “An all-to-all approach to the identification of sequence-specific readers for epigenetic DNA modifications on cytosine”.

Assay in all cases: DAPPL (digital affinity profiling via proximity ligation, sequencing); 10 mM Tris-HCl pH 7.5, 50 mM NaCl, 1 mM DTT, 4% glycerol, room temperature, 30 min; GST-TFs on glutathione beads, 16-mer random dsDNA library, 0.1% formaldehyde crosslink after washing; high values mean tight binding
For one assay, the target named is T1, FEV (Homo sapiens, UniProt Q99581 1-238).
T1 sequence: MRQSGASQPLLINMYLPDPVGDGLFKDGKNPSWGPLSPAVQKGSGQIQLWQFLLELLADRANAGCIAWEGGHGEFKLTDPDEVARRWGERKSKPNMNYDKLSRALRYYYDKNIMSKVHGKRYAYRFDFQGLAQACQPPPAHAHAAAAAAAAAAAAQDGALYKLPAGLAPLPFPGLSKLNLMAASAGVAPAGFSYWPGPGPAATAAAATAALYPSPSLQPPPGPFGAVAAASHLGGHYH
The note with it: protein: recombinant; tags: N-terminal GST; dsDNA, one strand shown. The method in brief:
(§1)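 Human transcription factors were made in yeast as GST fusions, captured on glutathione beads and barcoded with DNA. With a tag-only sample included, the pool was incubated with 200 nmole of a random double-stranded 16-mer DNA library in Tris/NaCl/DTT/glycerol buffer at room temperature for 30 min, then crosslinked with 0.1% formaldehyde after washing, ligated by proximity, amplified and sequenced. For binding signal, each hexamer's read frequency for a factor is divided by its frequency for the tag-only sample.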

In the next assay the target is ETV5 (Homo sapiens, UniProt P41161 1-510). The conditions noted are these: protein: recombinant; tags: N-terminal GST; dsDNA, one strand shown. The method in brief:
as §1

For another assay, the target named is HSF1 (Homo sapiens, UniProt Q00613 1-529). The note with it: protein: recombinant; tags: N-terminal GST; chain copies: 3; dsDNA, one strand shown. The method in brief: as §1
Another assay addresses T2, SPIC (Homo sapiens, UniProt Q8N5J4 1-248).
T2 sequence: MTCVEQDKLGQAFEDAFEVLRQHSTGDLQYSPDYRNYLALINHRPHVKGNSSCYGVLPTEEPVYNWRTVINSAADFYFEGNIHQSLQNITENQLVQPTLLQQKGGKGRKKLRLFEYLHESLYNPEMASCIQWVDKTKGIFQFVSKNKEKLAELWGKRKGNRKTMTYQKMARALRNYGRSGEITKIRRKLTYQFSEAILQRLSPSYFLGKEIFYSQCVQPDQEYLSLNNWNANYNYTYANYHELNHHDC
The note with it: protein: recombinant; tags: N-terminal GST; dsDNA, one strand shown. The method, boiled down: as §1

The target in the next assay is ELF4 (Homo sapiens, UniProt Q99607 1-663). The conditions noted are these: protein: recombinant; tags: N-terminal GST; dsDNA, one strand shown. The method, boiled down:
as §1

In another assay the target is T3, ELK4 (Homo sapiens, UniProt P28324-2 1-405).
T3 sequence: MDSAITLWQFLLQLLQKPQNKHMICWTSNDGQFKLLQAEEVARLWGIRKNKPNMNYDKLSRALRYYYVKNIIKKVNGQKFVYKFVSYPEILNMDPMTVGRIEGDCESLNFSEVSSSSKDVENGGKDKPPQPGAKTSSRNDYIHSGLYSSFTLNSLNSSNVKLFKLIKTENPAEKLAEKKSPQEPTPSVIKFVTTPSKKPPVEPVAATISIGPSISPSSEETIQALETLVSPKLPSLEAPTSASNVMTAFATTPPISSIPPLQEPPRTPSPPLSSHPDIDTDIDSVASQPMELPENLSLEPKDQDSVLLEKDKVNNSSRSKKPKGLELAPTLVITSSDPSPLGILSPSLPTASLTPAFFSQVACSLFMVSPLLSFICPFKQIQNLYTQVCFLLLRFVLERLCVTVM
The conditions noted are these: protein: recombinant; tags: N-terminal GST; dsDNA, one strand shown. The method in brief: as §1

Another assay concerns the target T4, ETV2 (Homo sapiens, UniProt O00321 1-342).
T4 sequence: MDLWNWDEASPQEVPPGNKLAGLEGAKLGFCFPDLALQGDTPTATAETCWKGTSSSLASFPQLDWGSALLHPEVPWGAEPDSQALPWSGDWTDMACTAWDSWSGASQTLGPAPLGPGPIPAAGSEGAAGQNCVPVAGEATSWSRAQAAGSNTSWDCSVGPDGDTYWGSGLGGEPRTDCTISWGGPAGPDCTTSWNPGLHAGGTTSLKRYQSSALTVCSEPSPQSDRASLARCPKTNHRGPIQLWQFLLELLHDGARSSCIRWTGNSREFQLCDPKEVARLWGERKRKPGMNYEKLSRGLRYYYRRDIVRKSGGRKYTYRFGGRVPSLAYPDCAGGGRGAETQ
The conditions noted are these: protein: recombinant; tags: N-terminal GST; dsDNA, one strand shown. The method in brief: as §1

A further assay has as its target T5, ELF3 (Homo sapiens, UniProt P78545 1-371).
T5 sequence: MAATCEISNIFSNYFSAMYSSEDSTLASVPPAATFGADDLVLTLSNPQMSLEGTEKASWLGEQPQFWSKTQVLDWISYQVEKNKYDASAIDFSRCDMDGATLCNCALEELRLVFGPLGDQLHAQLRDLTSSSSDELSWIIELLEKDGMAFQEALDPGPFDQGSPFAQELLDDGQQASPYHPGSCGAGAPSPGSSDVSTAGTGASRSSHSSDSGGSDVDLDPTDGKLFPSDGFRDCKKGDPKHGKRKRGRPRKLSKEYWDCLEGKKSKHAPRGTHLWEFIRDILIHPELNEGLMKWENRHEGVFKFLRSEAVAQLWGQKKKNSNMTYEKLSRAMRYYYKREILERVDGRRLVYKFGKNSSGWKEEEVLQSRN
The note with it: protein: recombinant; tags: N-terminal GST; dsDNA, one strand shown. The method in brief:
as §1

Another assay concerns the target CRX (Homo sapiens, UniProt O43186 1-299). The conditions noted are these: protein: recombinant; tags: N-terminal GST; dsDNA, one strand shown. The method, boiled down:
as §1

In a further assay the target is ETV1 (Homo sapiens, UniProt P50549 1-477). The note with it: protein: recombinant; tags: N-terminal GST; dsDNA, one strand shown. The method in brief:
as §1

The next assay deals with T6, ERF (Homo sapiens, UniProt P50548 1-548).
T6 sequence: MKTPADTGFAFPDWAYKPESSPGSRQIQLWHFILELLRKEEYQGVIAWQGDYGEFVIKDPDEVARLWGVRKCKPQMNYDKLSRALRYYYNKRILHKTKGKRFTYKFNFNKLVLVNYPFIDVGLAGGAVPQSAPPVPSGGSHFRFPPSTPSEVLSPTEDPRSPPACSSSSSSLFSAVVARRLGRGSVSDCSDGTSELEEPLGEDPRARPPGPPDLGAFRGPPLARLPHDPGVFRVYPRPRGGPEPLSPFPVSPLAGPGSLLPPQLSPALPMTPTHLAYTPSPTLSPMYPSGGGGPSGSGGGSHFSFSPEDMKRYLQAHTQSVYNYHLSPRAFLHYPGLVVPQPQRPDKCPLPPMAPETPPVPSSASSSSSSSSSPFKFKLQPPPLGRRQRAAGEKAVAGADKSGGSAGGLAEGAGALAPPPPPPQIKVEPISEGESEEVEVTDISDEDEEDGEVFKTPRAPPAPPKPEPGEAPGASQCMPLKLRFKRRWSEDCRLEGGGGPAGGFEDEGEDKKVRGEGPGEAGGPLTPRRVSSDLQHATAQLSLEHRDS
The note with it: protein: recombinant; tags: N-terminal GST; dsDNA, one strand shown. The method, boiled down:
as §1

The target of another assay is T7, ETV3L (Homo sapiens, UniProt Q6ZN32 1-361).
T7 sequence: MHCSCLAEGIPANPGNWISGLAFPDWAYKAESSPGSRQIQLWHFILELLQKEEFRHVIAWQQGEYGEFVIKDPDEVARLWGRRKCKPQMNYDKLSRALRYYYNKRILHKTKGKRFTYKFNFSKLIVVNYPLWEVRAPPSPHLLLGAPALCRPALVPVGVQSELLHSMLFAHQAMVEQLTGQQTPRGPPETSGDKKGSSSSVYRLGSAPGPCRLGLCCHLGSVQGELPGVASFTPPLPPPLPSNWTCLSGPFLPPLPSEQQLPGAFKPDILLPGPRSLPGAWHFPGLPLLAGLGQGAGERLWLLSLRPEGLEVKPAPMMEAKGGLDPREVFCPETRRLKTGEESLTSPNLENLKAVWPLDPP
The conditions noted are these: protein: recombinant; tags: N-terminal GST; dsDNA, one strand shown. The method in brief:
as §1

In a further assay the target is T8, ETS2 (Homo sapiens, UniProt P15036 1-469).
T8 sequence: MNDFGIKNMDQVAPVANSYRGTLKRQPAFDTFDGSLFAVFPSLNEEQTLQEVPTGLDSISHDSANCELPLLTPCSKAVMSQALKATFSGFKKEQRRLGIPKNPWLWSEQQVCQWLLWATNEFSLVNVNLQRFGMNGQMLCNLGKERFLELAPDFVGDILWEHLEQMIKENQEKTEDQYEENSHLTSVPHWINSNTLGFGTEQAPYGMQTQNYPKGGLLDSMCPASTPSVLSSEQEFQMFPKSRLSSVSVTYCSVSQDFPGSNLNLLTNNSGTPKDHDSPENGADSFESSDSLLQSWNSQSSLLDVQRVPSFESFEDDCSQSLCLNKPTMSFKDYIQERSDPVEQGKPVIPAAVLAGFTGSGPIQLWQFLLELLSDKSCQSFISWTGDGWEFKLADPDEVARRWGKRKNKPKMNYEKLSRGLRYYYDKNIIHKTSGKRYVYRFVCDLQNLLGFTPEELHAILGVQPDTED
The note with it: protein: recombinant; tags: N-terminal GST; dsDNA, one strand shown. The method, boiled down: as §1

The target in the next assay is T9, SPDEF (Homo sapiens, UniProt O95238 1-335).
T9 sequence: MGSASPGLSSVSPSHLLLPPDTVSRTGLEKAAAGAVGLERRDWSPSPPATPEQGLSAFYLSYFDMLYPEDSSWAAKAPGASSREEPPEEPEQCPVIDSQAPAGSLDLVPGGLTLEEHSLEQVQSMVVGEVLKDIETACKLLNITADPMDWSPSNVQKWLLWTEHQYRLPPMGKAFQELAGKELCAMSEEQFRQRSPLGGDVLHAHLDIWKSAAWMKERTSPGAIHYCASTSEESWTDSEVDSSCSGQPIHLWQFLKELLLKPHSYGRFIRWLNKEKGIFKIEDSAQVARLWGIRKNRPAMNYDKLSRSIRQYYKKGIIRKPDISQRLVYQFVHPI
The conditions noted are these: protein: recombinant; tags: N-terminal GST; dsDNA, one strand shown. The method in brief:
as §1

In the next assay the target is T10, ETV7 (Homo sapiens, UniProt Q9Y603 1-341).
T10 sequence: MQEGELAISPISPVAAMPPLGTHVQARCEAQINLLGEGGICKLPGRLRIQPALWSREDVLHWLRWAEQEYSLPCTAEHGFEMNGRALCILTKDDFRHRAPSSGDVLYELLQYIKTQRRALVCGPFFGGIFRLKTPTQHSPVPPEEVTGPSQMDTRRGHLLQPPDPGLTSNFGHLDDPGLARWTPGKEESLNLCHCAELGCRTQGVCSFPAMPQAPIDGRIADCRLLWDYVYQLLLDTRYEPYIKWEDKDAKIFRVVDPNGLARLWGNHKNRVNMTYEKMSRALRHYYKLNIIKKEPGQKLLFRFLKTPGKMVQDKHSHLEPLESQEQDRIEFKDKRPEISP
The note with it: protein: recombinant; tags: N-terminal GST; dsDNA, one strand shown. The method, boiled down:
as §1

In the next assay the target is T11, ELF5 (Homo sapiens, UniProt Q9UKW6-2 1-255).
T11 sequence: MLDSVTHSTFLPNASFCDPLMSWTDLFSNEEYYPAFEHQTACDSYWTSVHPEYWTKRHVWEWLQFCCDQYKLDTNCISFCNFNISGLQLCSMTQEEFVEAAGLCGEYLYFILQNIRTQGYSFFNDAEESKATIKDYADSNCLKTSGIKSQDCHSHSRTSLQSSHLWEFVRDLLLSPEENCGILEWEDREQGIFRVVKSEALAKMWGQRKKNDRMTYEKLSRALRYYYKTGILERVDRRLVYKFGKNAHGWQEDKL
The conditions noted are these: protein: recombinant; tags: N-terminal GST; dsDNA, one strand shown. The method, boiled down:
as §1

For another assay, the target named is T12, ETV3 (Homo sapiens, UniProt P41162-2 1-143).
T12 sequence: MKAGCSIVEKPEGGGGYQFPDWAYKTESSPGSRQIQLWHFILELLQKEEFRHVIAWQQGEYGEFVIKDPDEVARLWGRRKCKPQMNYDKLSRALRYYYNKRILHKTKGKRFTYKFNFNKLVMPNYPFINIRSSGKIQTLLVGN
The note with it: protein: recombinant; tags: N-terminal GST; dsDNA, one strand shown. The method in brief:
as §1

In another assay the target is ETV6 (Homo sapiens, UniProt P41212 1-452). The conditions noted are these: protein: recombinant; tags: N-terminal GST; dsDNA, one strand shown. The method in brief: as §1
Sequence of ETV6 (P41212 whole entry): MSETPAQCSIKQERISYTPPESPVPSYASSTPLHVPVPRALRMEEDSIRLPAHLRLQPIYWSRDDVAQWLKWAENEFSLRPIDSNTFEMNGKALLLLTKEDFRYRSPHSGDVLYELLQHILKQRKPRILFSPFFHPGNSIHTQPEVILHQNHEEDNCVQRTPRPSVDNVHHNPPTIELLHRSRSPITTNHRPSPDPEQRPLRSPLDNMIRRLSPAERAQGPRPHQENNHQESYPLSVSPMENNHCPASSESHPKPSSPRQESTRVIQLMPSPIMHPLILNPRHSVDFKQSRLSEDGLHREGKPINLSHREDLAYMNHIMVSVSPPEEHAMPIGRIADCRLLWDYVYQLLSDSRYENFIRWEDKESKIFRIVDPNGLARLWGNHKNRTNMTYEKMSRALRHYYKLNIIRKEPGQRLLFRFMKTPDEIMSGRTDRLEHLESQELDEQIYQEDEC

Sequence of ETV1 (P50549 whole entry): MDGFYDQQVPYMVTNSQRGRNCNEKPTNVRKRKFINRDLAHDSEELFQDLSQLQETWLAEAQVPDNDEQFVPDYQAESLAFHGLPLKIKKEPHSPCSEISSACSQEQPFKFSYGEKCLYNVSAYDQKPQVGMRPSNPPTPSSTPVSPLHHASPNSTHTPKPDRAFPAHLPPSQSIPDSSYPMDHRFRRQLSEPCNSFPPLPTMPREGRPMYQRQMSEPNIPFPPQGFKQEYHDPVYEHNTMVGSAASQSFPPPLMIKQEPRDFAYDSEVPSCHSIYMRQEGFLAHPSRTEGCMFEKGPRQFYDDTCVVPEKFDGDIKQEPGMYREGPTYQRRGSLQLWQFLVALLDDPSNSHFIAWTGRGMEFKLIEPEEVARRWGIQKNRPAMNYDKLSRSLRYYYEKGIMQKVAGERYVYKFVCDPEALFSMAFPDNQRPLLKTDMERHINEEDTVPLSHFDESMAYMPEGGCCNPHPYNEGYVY
Sequence of HSF1 (Q00613 whole entry): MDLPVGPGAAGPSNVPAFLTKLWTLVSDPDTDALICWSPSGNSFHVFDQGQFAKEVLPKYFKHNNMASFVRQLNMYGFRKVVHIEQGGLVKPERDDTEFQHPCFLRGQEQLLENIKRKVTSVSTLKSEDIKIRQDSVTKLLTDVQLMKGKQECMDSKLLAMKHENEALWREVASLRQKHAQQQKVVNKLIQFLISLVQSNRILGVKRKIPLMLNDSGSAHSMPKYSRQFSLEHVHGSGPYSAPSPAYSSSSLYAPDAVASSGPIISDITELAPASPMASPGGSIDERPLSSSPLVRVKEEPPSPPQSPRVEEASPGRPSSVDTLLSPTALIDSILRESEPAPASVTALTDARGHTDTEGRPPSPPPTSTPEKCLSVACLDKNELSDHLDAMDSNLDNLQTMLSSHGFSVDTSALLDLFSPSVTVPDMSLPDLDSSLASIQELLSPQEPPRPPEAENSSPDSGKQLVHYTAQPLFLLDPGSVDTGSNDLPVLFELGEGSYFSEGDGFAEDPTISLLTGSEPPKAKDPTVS
Sequence of CRX (O43186 whole entry): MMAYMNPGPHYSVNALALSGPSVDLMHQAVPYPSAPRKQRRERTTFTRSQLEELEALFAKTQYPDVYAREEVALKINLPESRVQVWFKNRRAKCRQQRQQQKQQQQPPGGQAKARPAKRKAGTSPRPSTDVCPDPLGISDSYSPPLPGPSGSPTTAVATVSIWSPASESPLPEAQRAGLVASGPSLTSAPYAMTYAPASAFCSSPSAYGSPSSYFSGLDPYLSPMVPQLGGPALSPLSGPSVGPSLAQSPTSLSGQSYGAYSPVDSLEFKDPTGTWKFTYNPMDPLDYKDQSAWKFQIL
Sequence of ETV5 (P41161 whole entry): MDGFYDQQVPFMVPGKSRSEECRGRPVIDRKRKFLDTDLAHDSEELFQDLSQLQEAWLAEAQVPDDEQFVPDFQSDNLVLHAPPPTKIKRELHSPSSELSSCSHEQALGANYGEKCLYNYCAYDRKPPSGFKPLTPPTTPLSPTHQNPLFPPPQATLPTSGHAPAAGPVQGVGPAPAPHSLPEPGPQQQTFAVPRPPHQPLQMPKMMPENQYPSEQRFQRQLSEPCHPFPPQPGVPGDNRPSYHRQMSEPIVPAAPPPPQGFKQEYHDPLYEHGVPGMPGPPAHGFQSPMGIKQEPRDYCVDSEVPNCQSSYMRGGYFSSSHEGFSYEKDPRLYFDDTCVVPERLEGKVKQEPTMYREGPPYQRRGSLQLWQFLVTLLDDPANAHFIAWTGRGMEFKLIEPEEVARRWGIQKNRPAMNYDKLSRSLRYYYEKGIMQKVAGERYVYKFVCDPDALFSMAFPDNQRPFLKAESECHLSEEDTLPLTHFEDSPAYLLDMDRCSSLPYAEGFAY
Sequence of ELF4 (Q99607 whole entry): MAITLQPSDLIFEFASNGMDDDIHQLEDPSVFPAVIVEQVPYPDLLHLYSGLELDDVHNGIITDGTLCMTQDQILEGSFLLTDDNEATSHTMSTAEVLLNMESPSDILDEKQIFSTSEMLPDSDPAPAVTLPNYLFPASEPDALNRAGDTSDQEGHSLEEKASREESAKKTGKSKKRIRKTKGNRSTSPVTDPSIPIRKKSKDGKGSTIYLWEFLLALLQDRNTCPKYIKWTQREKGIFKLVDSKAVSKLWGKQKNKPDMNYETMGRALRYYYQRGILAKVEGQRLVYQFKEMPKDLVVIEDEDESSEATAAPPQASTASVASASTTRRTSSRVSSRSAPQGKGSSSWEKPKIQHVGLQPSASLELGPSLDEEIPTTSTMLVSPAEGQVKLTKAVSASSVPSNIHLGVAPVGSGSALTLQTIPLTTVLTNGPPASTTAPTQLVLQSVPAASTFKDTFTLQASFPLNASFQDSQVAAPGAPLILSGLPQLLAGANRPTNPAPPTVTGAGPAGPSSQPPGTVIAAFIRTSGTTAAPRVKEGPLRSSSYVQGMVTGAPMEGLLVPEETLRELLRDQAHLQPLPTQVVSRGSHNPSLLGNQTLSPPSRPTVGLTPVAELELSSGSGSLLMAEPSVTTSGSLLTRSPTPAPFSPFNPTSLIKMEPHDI

For CCTCTA, the binding signal is 1.4 fold enrichment (6-mer frequency, TF over GST control) with FEV; 1.27 fold enrichment (6-mer frequency, TF over GST control) in the assay with ETV5; 1.38 fold enrichment (6-mer frequency, TF over GST control) with HSF1; 1.37 fold enrichment (6-mer frequency, TF over GST control) in the assay with SPIC; 1.35 fold enrichment (6-mer frequency, TF over GST control) with ELF4; 1.24 fold enrichment (6-mer frequency, TF over GST control) with ELK4. For the same sequence, the binding signal is 1.37 fold enrichment (6-mer frequency, TF over GST control) in the assay with ETV2; 1.43 fold enrichment (6-mer frequency, TF over GST control) with ELF3; 1.45 fold enrichment (6-mer frequency, TF over GST control) in the assay with CRX; 1.28 fold enrichment (6-mer frequency, TF over GST control) with ETV1; 1.34 fold enrichment (6-mer frequency, TF over GST control) with ERF; 1.38 fold enrichment (6-mer frequency, TF over GST control) with ETV3L. Moreover, the binding signal is 1.46 fold enrichment (6-mer frequency, TF over GST control) in the assay with ETS2; 1.32 fold enrichment (6-mer frequency, TF over GST control) with SPDEF; 1.36 fold enrichment (6-mer frequency, TF over GST control) with ETV7; 1.48 fold enrichment (6-mer frequency, TF over GST control) with ELF5; 1.33 fold enrichment (6-mer frequency, TF over GST control) with ETV3; 1.3 fold enrichment (6-mer frequency, TF over GST control) in the assay with ETV6.
